Here are results for 13 compounds from PubChem BioAssay (NCI).

Among the test systems are SR leukemia; OVCAR-8 ovarian; OVCAR-5 ovarian; OVCAR-4 ovarian; SK-OV-3 ovarian; IGROV1 ovarian; OVCAR-3 ovarian; HS 578T breast; NCI/ADR-RES ovarian; RPMI-8226 leukemia.
Common to all, as to experiment: NCI-60 one-dose screen, 48 h (100 = growth as untreated, 0 = no growth, -100 = all killed)
What all share (settings): 10 µM unless noted

Several values for one entry are separate records, joined by “and”; a condition that tells them apart may be missing. Equal values may be shown once. This is part of a sample that, as a whole, favours compounds with a hit. Of some 83,000 tested, about 20% had one in any assay.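 Single-dose data. Exposure time 48 hours. Values below 10 considered active.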 Unmarked numbers belong to inactive results. Activity calls are given as the source filed them.

`CN1C(=O)/C(=C/c2ccc(C(=O)Nc3ncc(Cc4ccccc4Cl)s3)cc2)SC1=S`: the growth is 35.7% with SR leukemia; 79.3% in the assay with OVCAR-8 ovarian; 70.5% in the assay with OVCAR-5 ovarian; 69.6% in the assay with OVCAR-4 ovarian; 80.5% in the assay on SK-OV-3 ovarian; 78.8% with IGROV1 ovarian. In addition, the growth was 93.3% in the assay with OVCAR-3 ovarian, 65.8% with HS 578T breast and 71.6% in the assay on NCI/ADR-RES ovarian.
As to `COc1ccc(C(c2cc(OC)c(OC)c(OC)c2)n2ccnc2)cc1O` (configuration not stated), the growth is 8.48% (active) in the assay with SR leukemia; 10.3% in the assay with OVCAR-8 ovarian; 71.1% with OVCAR-5 ovarian; 73.6% in the assay on OVCAR-4 ovarian; 21.8% in the assay on SK-OV-3 ovarian; 36.4% in the assay on IGROV1 ovarian. Further, the growth in the assay with OVCAR-3 ovarian is -9.52% (active); with HS 578T breast, 29.1%; in the assay on NCI/ADR-RES ovarian it was 12.1%.
As for `Cc1ccc(-c2nc3nc(-c4ccccc4)nc(N4CCN(S(=O)(=O)c5ccccc5)CC4)c3o2)cc1`, the growth was 104% in the assay on SR leukemia; 75.5% with OVCAR-8 ovarian; 99% in the assay on OVCAR-5 ovarian; 99.6% with OVCAR-4 ovarian; 77.4% with SK-OV-3 ovarian; 89.2% in the assay on IGROV1 ovarian. Also, the growth in the assay on OVCAR-3 ovarian was 93%; with HS 578T breast it was 43.1%; in the assay on NCI/ADR-RES ovarian, 85.7%.
For the compound `CC12CCC(C(=O)CC1=O)C2(C)C` (configuration not stated), the growth with SR leukemia was 122% and 93%; in the assay on RPMI-8226 leukemia it was 101% and 94.2%; with OVCAR-8 ovarian it was 103% and 99.5%; in the assay with OVCAR-4 ovarian, 101%; in the assay on SK-OV-3 ovarian it was 104% and 105%; in the assay on IGROV1 ovarian, 110% and 104%. Also, the growth was 108% and 120% in the assay with HS 578T breast; 111% and 103% in the assay on NCI/ADR-RES ovarian.
In the case of `O=C1/C(=C/c2cn(-c3ccccc3)nc2-c2ccccc2)SC(=S)N1c1ccccc1`, the growth in the assay on SR leukemia was 108%; in the assay with OVCAR-8 ovarian, 104%; in the assay with OVCAR-5 ovarian it was 106%; in the assay with OVCAR-4 ovarian, 103%; in the assay on SK-OV-3 ovarian, 111%; in the assay on IGROV1 ovarian, 94.5%. Besides, the growth with OVCAR-3 ovarian is 109%; in the assay with HS 578T breast it was 101%; with NCI/ADR-RES ovarian, 103%.
With `C=C[C@]1(C)C=C2CC[C@@H]3C(C)(C)C(=O)CC[C@@]3(C)[C@@H]2CC1`, the growth was 102% with SR leukemia; 103% in the assay on OVCAR-8 ovarian; 111% in the assay on OVCAR-5 ovarian; 102% in the assay with OVCAR-4 ovarian; 111% in the assay with SK-OV-3 ovarian; 11.3% in the assay with IGROV1 ovarian. Besides, the growth is 109% in the assay on OVCAR-3 ovarian, 104% in the assay with HS 578T breast and 110% in the assay with NCI/ADR-RES ovarian.
Take `O=c1ccc2nc(-c3ccccn3)nn(-c3ccccc3)c-2c1`: the growth in the assay on SR leukemia was 5.21% (active); with OVCAR-8 ovarian it was 87.1%; in the assay on OVCAR-5 ovarian, 109%; with OVCAR-4 ovarian, 81.8%; in the assay with SK-OV-3 ovarian, 84.9%; in the assay on IGROV1 ovarian it was 87.9%. The growth in the assay on HS 578T breast is 93.9%; with NCI/ADR-RES ovarian it was 98%.
`COCCn1cc(-c2csc(-c3cn(C)c4ccc(F)cc34)n2)c2cccnc21`: the growth in the assay on SR leukemia was 33.8%; in the assay on OVCAR-8 ovarian it was 71.3%; in the assay on OVCAR-5 ovarian, 80.7%; in the assay with OVCAR-4 ovarian, 47.8%; in the assay with SK-OV-3 ovarian, 92.6%; with IGROV1 ovarian, 93.9%. Further, the results for the growth in the assay with OVCAR-3 ovarian and in the assay with NCI/ADR-RES ovarian were 76% and 58.6%, respectively.
As for `O=C1OCC2=C1C(c1cccc([N+](=O)[O-])c1)c1cc3c(cc1N2CCO)CCC3` (configuration not stated), the growth with SR leukemia was 15.2%; in the assay with OVCAR-8 ovarian, 5.88% (active); in the assay on OVCAR-5 ovarian, 43.5%; with OVCAR-4 ovarian, 40%; in the assay on SK-OV-3 ovarian, 27%; in the assay with IGROV1 ovarian, 25.9%. For the same compound, the growth in the assay on OVCAR-3 ovarian was -1.17% (active); with HS 578T breast, 21.9%; in the assay with NCI/ADR-RES ovarian it was 3.57% (active).
With `CCN1C(=O)/C(=c2\sc3n(c2=O)C2C(NN=3)N(CC)C(=O)N2CC)c2ccccc21` (configuration not stated), the growth was 15.3% with SR leukemia; 31.8% with OVCAR-8 ovarian; 54.2% in the assay with OVCAR-5 ovarian; 49.5% in the assay with OVCAR-4 ovarian; 54.5% with SK-OV-3 ovarian; 29% in the assay with IGROV1 ovarian. Further, the figures for the growth in the assay on OVCAR-3 ovarian and in the assay with HS 578T breast were -19% (active) and 24.4%, respectively.
Consider `CCN(CC)CCCN1C(=O)c2c(c(C)c3c(oc4cc(OC)ccc43)c2C)C1=O`, for which the growth was -4.78% (active) with SR leukemia; 17% with OVCAR-8 ovarian; 85% with OVCAR-5 ovarian; 111% in the assay with OVCAR-4 ovarian; 129% in the assay with SK-OV-3 ovarian; 86.6% in the assay on IGROV1 ovarian. The growth with OVCAR-3 ovarian is 110%; in the assay on HS 578T breast, 108%; in the assay on NCI/ADR-RES ovarian, 96%.
For `Cn1cc(-c2nc3c(F)cc4[nH]ncc4c3c3c2CCCC3)c(C(F)F)n1`, the growth in the assay with SR leukemia was -16.9% (active); with OVCAR-8 ovarian it was 73%; in the assay with OVCAR-5 ovarian, 71.2%; in the assay with OVCAR-4 ovarian, 100%; in the assay with SK-OV-3 ovarian, 37.2%; in the assay on IGROV1 ovarian it was 51.8%. The growth with OVCAR-3 ovarian was 84.4%; with HS 578T breast, 40.4%; in the assay on NCI/ADR-RES ovarian, 77.9%.
Turning to `Clc1ccc(Nc2nc(Nc3ccc(Cl)cc3)nc(Nc3ccc(-c4cc(-c5cccc(Cl)c5)on4)cc3)n2)cc1`, the growth was -9.82% (active) with SR leukemia; 85.5% in the assay on OVCAR-8 ovarian; 101% in the assay on OVCAR-4 ovarian; 103% in the assay with SK-OV-3 ovarian; 104% with IGROV1 ovarian; 90.1% in the assay with OVCAR-3 ovarian. Further, the growth with HS 578T breast is 105%; in the assay with NCI/ADR-RES ovarian it was 84.1%.
